Experimental data: the supplement of paper PMC10849652
Of roughly 8,800 targets only a part is listed; those with a hit were picked by preference. About 0.5% of all pairs of compound and target were hits.

Columns and labels:
Test in all cases: log2 fold change, soluble protein after heating vs DMSO (PISA); higher = thermal stabilisation; K562 lysate, 10 uM; active = over 0.2 and 3.5 SD of the protein, either way, in both replicates (recomputed)
[1] = compound: Cc1cn(-c2cc(NC(=O)c3ccc(C)c(Nc4nccc(-c5cccnc5)n4)c3)cc(C(F)(F)F)c2)cn1 [nilotinib]
In short: (§1)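 Pellets of K562 cells were dounce-homogenised in PBS pH 7.4 with 1 mM MgCl2, and the crude extract was held at 1 mg/mL protein for a 30 min treatment with 10 μM compound. Aliquots were heated for 3 min over 48°C-58°C and pooled before NP-40 was added to 0.5% at 4°C. The supernatant from 21,000xg for 90 min was quantified by TMTpro 16plex LC-MS/MS with channel sums equalised. Values are reported from duplicates as log-two fold change in thermal stability relative to solvent controls.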

[2] = compound: Cc1nc(Nc2n[nH]c3c2CN(C(=O)N[C@H](CN(C)C)c2ccccc2)C3(C)C)c2sccc2n1
In short: as §1

[3] = compound: Cc1nc(Nc2ncc(C(=O)Nc3c(C)cccc3Cl)s2)cc(N2CCN(CCO)CC2)n1 [dasatinib]
In short: as §1

[4] = compound: Cc1ncc(-c2ccnc(Nc3ccc(S(C)(=O)=O)cc3)n2)n1C(C)C
In short: as §1

[5] = compound: Cn1cc(-c2ccc3c(c2)CCN3C(=O)Cc2cccc(C(F)(F)F)c2)c2c(N)ncnc21
In short: as §1

[6] = compound: Cn1cc(CNCC2CCN(c3ncc(C(=O)NO)cn3)CC2)c2ccccc21 [quisinostat]
In short: as §1

[7] = compound: Cn1cncc1[C@@](N)(c1ccc(Cl)cc1)c1ccc2c(c1)c(-c1cccc(Cl)c1)cc(=O)n2C [tipifarnib]
In short: as §1

[8] = compound: NC(=O)Nc1cc(-c2cccc(F)c2)sc1C(=O)N[C@H]1CCCNC1
In short: as §1

[9] = compound: NC(=O)c1cnc(N[C@@H]2CCCC[C@@H]2N)nc1Nc1cccc(-n2nccn2)c1
In short: as §1

[10] = compound: NC1(c2ccc(-c3nc4ccn5c(=O)[nH]nc5c4cc3-c3ccccc3)cc2)CCC1
In short: as §1

[11] = compound: NCC(=O)Nc1ccc(-n2nc(C(F)(F)F)cc2-c2ccc3c(ccc4ccccc43)c2)cc1
In short: as §1

[12] = compound: O=C(CCCCCCC(=O)Nc1ccccc1)NO [vorinostat]
In short: as §1

[13] = compound: O=C(O)c1ccc2c(c1)nc(Nc1cccc(Cl)c1)c1ccncc12 [silmitasertib]
In short: as §1

[14] = compound: O=C1NC(=O)C(c2cnc3ccccn23)=C1c1cn2c3c(cc(F)cc13)CN(C(=O)N1CCCCC1)CC2
In short: as §1

[15] = compound: c1cn2cc(-c3ccc4cn[nH]c4c3)nc(Nc3ccc(N4CCOCC4)cc3)c2n1 [entospletinib]
In short: as §1

Measured: log2 fold change

HACE1 (UniProt Q8IYU2)
UniProt Q8IYU2, sequence (Q8IYU2 whole entry, looked up): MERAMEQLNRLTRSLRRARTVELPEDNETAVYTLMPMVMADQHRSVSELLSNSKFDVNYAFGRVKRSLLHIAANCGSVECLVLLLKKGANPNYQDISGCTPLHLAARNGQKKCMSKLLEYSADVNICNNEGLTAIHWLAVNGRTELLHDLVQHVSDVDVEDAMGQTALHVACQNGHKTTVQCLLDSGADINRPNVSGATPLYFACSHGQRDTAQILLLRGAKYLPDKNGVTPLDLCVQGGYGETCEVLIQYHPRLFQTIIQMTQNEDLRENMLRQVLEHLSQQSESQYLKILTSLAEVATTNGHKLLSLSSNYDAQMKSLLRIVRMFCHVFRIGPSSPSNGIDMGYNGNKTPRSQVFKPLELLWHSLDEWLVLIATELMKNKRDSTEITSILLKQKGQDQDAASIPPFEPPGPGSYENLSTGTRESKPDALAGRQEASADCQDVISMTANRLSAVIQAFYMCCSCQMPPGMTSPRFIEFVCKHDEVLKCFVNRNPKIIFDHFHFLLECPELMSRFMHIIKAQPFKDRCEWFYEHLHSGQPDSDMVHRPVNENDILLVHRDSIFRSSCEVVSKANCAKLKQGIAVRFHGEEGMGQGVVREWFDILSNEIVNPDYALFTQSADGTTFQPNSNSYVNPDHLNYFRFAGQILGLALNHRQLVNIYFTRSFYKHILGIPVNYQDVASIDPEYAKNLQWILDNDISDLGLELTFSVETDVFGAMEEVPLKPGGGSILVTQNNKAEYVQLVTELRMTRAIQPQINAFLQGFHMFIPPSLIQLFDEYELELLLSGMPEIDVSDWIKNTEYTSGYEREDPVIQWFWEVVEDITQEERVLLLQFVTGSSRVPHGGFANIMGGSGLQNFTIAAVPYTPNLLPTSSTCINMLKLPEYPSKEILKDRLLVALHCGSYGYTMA
inactive: [1] -0.027 | [2] 0.043 | [3] -0.154 | [4] 0.035 | [5] -0.084 | [6] 0.061 | [7] -0.175 | [8] 0.181 | [9] 0.028 | [10] -0.02 | [11] 0.183 | [12] -0.126 | [13] -0.002 | [14] 0.084 | [15] 0.012

HARS (UniProt P12081)
UniProt P12081, sequence (P12081 whole entry, looked up): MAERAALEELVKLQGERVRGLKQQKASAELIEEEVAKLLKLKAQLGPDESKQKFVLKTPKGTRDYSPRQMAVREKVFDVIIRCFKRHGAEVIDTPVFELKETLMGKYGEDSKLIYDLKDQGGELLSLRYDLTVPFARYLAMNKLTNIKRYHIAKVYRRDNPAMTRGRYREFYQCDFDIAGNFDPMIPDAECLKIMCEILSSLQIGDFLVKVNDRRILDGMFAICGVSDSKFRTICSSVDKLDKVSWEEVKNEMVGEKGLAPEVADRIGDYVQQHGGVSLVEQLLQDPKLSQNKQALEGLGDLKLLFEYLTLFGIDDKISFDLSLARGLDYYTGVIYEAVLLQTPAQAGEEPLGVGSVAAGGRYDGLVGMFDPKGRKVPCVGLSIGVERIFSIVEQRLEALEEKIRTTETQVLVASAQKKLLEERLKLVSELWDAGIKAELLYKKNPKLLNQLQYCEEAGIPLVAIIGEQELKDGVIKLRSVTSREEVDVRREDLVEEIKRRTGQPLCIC
inactive: [1] 0.031 | [2] 0.003 | [3] -0.006 | [4] -0.015 | [5] 0.008 | [6] -0.021 | [7] 0.019 | [8] -0.019 | [9] 0.005 | [10] 0.021 | [11] -0.031 | [12] -0.003 | [13] 0.02 | [14] -0.054 | [15] 0.001

GIT1 (UniProt Q9Y2X7)
UniProt Q9Y2X7, sequence (Q9Y2X7 whole entry, looked up): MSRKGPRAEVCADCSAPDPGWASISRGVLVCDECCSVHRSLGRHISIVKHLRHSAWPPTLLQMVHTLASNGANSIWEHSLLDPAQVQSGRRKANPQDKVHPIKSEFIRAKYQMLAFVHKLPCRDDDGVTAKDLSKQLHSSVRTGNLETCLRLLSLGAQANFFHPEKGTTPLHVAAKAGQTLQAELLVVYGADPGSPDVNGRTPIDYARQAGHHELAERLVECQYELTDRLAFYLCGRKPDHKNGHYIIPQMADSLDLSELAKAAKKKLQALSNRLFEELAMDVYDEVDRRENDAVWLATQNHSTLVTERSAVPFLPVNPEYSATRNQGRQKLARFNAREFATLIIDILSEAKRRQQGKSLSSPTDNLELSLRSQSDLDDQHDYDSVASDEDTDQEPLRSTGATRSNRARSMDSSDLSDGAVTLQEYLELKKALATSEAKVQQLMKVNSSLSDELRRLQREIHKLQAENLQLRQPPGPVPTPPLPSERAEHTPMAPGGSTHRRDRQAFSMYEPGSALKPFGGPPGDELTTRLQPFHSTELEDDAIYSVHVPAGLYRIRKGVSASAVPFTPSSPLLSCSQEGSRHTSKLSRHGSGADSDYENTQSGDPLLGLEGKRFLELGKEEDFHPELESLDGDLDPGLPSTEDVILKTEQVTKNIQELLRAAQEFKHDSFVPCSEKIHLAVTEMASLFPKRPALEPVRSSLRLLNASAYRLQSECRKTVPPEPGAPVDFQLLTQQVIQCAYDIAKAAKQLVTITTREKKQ
active: [12] -0.32
inactive: [1] 0.03 | [2] -0.062 | [3] -0.05 | [4] -0.042 | [5] 0.036 | [6] -0.045 | [7] -0.086 | [8] 0.035 | [9] -0.007 | [10] -0.026 | [11] -0.043 | [13] 0.009 | [14] 0.006 | [15] -0.005

HDLBP, A0A024R4E5
active: [12] -0.427
inactive: [1] -0.011 | [2] 0.006 | [3] -0.038 | [4] 0.014 | [5] 0.015 | [6] -0.076 | [7] 0.001 | [8] 0.018 | [9] -0.002 | [10] -0.022 | [11] 0.009 | [13] -0.013 | [14] 0.004 | [15] 0.009

HDAC1 (UniProt Q13547)
inactive: [1] 0.01 | [2] -0.024 | [3] -0.021 | [4] -0.019 | [5] 0.028 | [7] -0.041 | [8] -0.033 | [9] 0.03 | [10] 0.009 | [11] 0.018 | [13] -0.008 | [14] -0.015 | [15] 0.008
active: [6] 0.857 | [12] 0.644

GLB1 (UniProt P16278)
inactive: [1] -0.006 | [2] 0.03 | [3] -0.026 | [4] 0.023 | [5] 0.003 | [6] 0.03 | [7] 0.017 | [8] -0.016 | [9] -0.011 | [10] -0.022 | [11] 0.003 | [12] -0.013 | [13] -0.03 | [14] -0.043 | [15] -0.018

INTS7 (UniProt Q9NVH2)
UniProt Q9NVH2, sequence (Q9NVH2 whole entry, looked up): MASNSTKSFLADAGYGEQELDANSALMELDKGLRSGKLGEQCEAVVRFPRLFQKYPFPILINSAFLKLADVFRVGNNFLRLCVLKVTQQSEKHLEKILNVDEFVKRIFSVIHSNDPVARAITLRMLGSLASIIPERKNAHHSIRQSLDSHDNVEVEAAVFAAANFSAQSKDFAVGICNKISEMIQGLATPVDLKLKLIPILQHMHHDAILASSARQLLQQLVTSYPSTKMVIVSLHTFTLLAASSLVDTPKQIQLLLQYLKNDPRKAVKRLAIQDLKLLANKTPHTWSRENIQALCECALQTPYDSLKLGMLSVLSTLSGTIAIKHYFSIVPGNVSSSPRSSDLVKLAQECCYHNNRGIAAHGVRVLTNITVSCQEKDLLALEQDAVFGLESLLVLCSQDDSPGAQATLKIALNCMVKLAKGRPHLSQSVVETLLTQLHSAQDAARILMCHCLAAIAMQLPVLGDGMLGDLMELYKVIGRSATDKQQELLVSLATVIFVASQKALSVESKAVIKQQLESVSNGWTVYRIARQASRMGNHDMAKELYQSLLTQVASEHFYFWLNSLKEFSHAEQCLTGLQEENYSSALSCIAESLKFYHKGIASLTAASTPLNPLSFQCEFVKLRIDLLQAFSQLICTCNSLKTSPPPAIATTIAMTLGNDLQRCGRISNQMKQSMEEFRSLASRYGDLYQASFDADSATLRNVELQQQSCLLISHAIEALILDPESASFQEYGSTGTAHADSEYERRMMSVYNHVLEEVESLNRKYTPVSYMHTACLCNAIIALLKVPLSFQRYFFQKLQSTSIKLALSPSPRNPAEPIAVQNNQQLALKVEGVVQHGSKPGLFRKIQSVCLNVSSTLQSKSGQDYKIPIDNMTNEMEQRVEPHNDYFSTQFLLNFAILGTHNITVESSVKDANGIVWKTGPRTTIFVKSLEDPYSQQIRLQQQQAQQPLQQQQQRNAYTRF
inactive: [1] -0.02 | [2] -0.014 | [3] -0.004 | [4] -0.009 | [5] -0.008 | [6] -0.071 | [7] 0.037 | [8] 0.088 | [9] 0.032 | [10] -0.002 | [11] 0.017 | [12] -0.149 | [13] -0.011 | [14] 0.189 | [15] 0.03

HMGA1 (UniProt P17096)
inactive: [1] 0.035 | [2] 0.039 | [3] -0.012 | [4] 0.014 | [5] -0.08 | [6] -0.018 | [7] 0.032 | [8] -0.004 | [9] -0.025 | [10] -0.059 | [11] 0.056 | [12] 0.111 | [13] 0.001 | [14] 0.038 | [15] -0.011

IARS2 (UniProt Q9NSE4)
UniProt Q9NSE4, sequence (Q9NSE4 whole entry, looked up): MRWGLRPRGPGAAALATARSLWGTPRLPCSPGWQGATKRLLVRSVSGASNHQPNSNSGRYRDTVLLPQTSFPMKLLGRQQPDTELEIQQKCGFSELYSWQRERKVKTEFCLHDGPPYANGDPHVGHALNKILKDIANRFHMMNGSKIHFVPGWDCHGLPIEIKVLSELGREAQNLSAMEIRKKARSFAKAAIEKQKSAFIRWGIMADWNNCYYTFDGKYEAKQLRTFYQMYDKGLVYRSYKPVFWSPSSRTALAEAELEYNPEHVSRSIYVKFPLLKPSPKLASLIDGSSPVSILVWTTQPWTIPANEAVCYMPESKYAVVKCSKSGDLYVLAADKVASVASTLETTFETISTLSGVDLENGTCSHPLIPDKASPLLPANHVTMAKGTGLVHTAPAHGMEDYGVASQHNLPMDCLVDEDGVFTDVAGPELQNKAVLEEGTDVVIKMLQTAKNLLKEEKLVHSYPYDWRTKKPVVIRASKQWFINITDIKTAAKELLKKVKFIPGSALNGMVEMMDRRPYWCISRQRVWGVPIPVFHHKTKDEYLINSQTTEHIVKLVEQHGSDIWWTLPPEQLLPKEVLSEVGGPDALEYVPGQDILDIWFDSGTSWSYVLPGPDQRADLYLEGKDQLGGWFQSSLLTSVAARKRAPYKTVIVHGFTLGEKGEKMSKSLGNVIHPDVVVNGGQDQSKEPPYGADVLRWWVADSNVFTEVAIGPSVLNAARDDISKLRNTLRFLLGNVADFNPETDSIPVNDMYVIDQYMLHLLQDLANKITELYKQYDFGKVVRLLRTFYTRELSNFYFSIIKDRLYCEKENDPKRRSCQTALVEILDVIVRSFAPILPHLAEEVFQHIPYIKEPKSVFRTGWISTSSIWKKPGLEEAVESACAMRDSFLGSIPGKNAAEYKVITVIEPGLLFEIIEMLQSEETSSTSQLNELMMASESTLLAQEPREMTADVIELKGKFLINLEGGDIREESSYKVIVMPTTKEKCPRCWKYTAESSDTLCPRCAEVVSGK
inactive: [1] 0.016 | [2] -0.007 | [3] -0.021 | [4] 0.026 | [5] 0 | [6] 0.022 | [7] 0.006 | [8] 0.021 | [9] 0.02 | [10] -0.004 | [11] -0.002 | [12] 0.079 | [13] -0.01 | [14] -0.021 | [15] 0.01

GORASP1 (UniProt Q9BQQ3)
inactive: [1] 0.011 | [2] -0.02 | [3] -0.019 | [4] 0.034 | [5] 0.048 | [6] 0.034 | [7] -0.006 | [8] -0.071 | [9] 0.177 | [10] -0.11 | [11] -0.041 | [12] -0.01 | [13] 0.067 | [14] -0.018 | [15] -0.09

INTS10 (UniProt Q9NVR2)
inactive: [1] -0.01 | [2] -0.025 | [3] -0.054 | [4] -0.024 | [5] 0.109 | [6] -0.034 | [7] -0.021 | [8] 0.011 | [9] 0.039 | [10] 0.028 | [11] 0.027 | [13] 0.047 | [14] 0.002 | [15] 0.006
active: [12] -0.438

GMPS (UniProt P49915)
active: [12] -0.553
inactive: [1] -0.006 | [2] -0.019 | [3] -0.016 | [4] 0 | [5] 0 | [6] 0.041 | [7] -0.008 | [8] 0.001 | [9] 0.001 | [10] 0.009 | [11] 0.017 | [13] 0.028 | [14] 0.002 | [15] 0.01

HADHB (UniProt P55084)
inactive: [1] 0.052 | [2] -0.028 | [3] -0.026 | [4] 0.022 | [5] 0.066 | [6] -0.064 | [7] 0.028 | [8] -0.122 | [9] -0.076 | [10] 0.073 | [11] 0.047 | [12] -0.199 | [13] -0.033 | [14] 0.269 | [15] 0.063

HDAC10 (UniProt Q969S8)
inactive: [1] -0.009 | [2] 0.023 | [3] -0.104 | [4] 0.032 | [5] 0.144 | [6] 0.245 | [7] -0.123 | [8] 0.092 | [9] 0.111 | [10] -0.001 | [11] 0.147 | [12] 0.211 | [13] 0.156 | [14] -0.032 | [15] 0.053

IARS (UniProt P41252)
active: [12] -0.325
inactive: [1] 0.007 | [2] -0.007 | [3] -0.042 | [4] -0.015 | [5] 0.053 | [6] -0.02 | [7] -0.003 | [8] 0.038 | [9] 0.001 | [10] -0.029 | [11] 0.014 | [13] 0.046 | [14] -0.008 | [15] 0.031

HAUS2 (UniProt Q9NVX0)
UniProt Q9NVX0, sequence (Q9NVX0 whole entry, looked up): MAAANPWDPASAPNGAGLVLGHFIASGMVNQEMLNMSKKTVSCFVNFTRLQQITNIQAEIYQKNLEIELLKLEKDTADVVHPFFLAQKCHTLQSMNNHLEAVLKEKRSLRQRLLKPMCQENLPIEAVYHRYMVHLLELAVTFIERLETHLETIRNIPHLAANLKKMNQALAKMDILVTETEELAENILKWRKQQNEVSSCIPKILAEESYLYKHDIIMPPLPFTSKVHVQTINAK
inactive: [1] 0.036 | [2] -0.033 | [3] -0.028 | [4] 0.069 | [5] 0.05 | [6] -0.04 | [7] -0.034 | [8] -0.014 | [9] -0.094 | [10] 0.037 | [11] -0.052 | [13] -0.037 | [14] 0.039 | [15] -0.029
active: [12] -0.514

HMGN5 (UniProt P82970)
inactive: [1] 0.029 | [2] 0.001 | [3] 0.03 | [4] 0.019 | [5] -0.003 | [6] 0.074 | [7] 0.04 | [8] -0.042 | [9] -0.027 | [10] -0.003 | [11] -0.014 | [12] 0.14 | [13] 0.002 | [14] -0.005 | [15] 0.002

GMIP (UniProt Q9P107)
active: [12] -0.302
inactive: [1] -0.094 | [2] -0.041 | [3] -0.097 | [4] -0.058 | [5] 0.023 | [6] -0.012 | [7] -0.017 | [8] 0.034 | [9] -0.025 | [10] -0.022 | [11] -0.018 | [13] 0.058 | [14] 0.021 | [15] -0.038

IMPACT (UniProt Q9P2X3)
UniProt Q9P2X3, sequence (Q9P2X3 whole entry, looked up): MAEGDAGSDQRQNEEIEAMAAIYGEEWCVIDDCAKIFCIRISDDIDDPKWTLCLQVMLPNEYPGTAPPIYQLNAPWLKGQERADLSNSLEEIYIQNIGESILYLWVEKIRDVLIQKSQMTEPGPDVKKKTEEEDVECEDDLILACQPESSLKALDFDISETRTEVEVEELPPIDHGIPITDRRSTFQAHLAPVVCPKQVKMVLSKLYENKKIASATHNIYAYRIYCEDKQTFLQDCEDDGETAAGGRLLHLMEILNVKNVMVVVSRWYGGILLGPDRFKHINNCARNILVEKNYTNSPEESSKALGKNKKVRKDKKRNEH
active: [4] -0.687
inactive: [1] 0.087 | [2] -0.066 | [3] 0.013 | [5] 0.04 | [6] -0.103 | [7] -0.13 | [8] 0.11 | [9] 0.071 | [10] 0.087 | [11] 0.019 | [12] -0.125 | [13] -0.096 | [14] -0.082 | [15] -0.027

GSTM4 (UniProt Q03013)
UniProt Q03013, sequence (Q03013 whole entry, looked up): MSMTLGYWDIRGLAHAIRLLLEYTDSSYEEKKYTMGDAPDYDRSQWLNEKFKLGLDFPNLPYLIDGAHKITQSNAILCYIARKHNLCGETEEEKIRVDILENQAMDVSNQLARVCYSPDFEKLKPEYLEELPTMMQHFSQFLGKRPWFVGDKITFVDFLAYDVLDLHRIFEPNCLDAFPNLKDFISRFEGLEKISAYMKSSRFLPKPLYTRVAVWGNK
inactive: [1] -0.163 | [2] 0.019 | [3] -0.047 | [4] 0.054 | [5] 0.118 | [6] 0.163 | [7] 0.008 | [8] -0.003 | [9] 0.024 | [10] -0.032 | [11] 0.025 | [12] 0.015 | [14] 0.012 | [15] -0.03
active: [13] 0.301

HAUS5 (UniProt O94927)
inactive: [1] -0.014 | [2] 0.01 | [3] -0.071 | [4] -0.011 | [5] -0.015 | [6] -0.11 | [7] 0.006 | [8] 0.079 | [9] 0.004 | [10] -0.02 | [11] 0.031 | [13] 0.045 | [14] -0.015 | [15] 0.013
active: [12] -0.416
